# Results filed as inconclusive are left out. Activity calls are given as the source filed them. Unless noted, calls follow the shape of the dose curve; as a rule, active = well fitted curve in the direction sought with a large enough effect; inconclusive = small, poorly fitted or top-dose-only effect, or another doubt; inactive = no such curve, though single readings can be large; an effect the other way counts as inactive or inconclusive.
# Legend:
# [1] = Quantitative High-Throughput drug screen in 47 multiple myeloma cell lines against the NCATS MIPE library collection: VP6_DJ cell viability assay (AID 1919867); also: nearly all actives have a fitted effect of over 40% in size; also: potency is read from the fitted curve at half-maximal effect
# In short: (§1)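 Inhibition of viability over 48 h was scored by ATP content (CellTiter-Glo) in 500-cell wells. Zero and full viability were defined by media-only and DMSO-only wells.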
# [2] = Quantitative High-Throughput drug screen in 47 multiple myeloma cell lines against the NCATS MIPE library collection: PE2_PLB cell viability assay (AID 1919869); also: nearly all actives have a fitted effect of over 35% in size; also: potency is read from the fitted curve at half-maximal effect
# In short: as §1
# [3] = Quantitative High-Throughput drug screen in 47 multiple myeloma cell lines against the NCATS MIPE library collection: OPM2_DSMZ cell viability assay (AID 1919872); also: nearly all actives have a fitted effect of over 30% in size; also: potency is read from the fitted curve at half-maximal effect
# In short: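 Inhibition of cell viability is measured here. Each line was plated at 500 cells per well, treated with MIPE 4.0 drugs, kept 48 hours at 37C, then assayed for ATP content by CellTiter-Glo luminescence.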
# [4] = Quantitative High-Throughput drug screen in 47 multiple myeloma cell lines against the NCATS MIPE library collection: KMS11_JCRBsus cell viability assay (AID 1919873); also: nearly all actives have a fitted effect of over 50% in size; also: potency is read from the fitted curve at half-maximal effect
# In short: as §1
# [5] = qHTS drug screen for cell cycle checkpoint inhibitors in PARPi-resistant BRCA-mutant ovarian cancer cell lines. (AID 1963452; calls by dose curve); details: PEO1/OlaR viability, CellTiter-Glo luminescence, 96 h, stronger effect = lower value
# In short: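 PEO1, PEO4 and PEO1/OlaR ovarian cancer cells, 600 per well, exposed 96 h at 37C to a dilution series. Viability read by CellTiter-Glo luminescence, normalized to DMSO and empty wells; activity summarized as Z-AUC.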
# [6] = Quantitative High-Throughput drug screen in 47 multiple myeloma cell lines against the NCATS MIPE library collection: PCM6_Riken cell viability assay (AID 1919870); also: nearly all actives have a fitted effect of over 30% in size; also: potency is read from the fitted curve at half-maximal effect
# In short: as §1
# C2A = assay: qHTS profiling for inhibitors of Plasmodium falciparum proliferation (AID 504749); also: potency is read from the fitted curve at half-maximal effect; nearly all actives have a fitted effect of over 60% in size; details: P. falciparum in erythrocytes, SYBR Green DNA, 72 h; series mostly up to 28.7 µM
# In short: (§2)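 Infected RBCs, 0.3% parasitemia/2.5% Hct final; cpd 72 h, 37 C, 5% CO2; lysis buffer with saponin/triton/SYBR Green I, o/n RT dark; FI 485/535; norm. to artemisinin (0.29 uM) and DMSO.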
# CP191 = assay: as above; details: P. falciparum in erythrocytes, SYBR Green DNA, 72 h; series mostly up to 28.7 µM
# In short: as §2
# [7] = Quantitative High-Throughput drug screen in 47 multiple myeloma cell lines against the NCATS MIPE library collection: UTMC2_PLB cell viability assay (AID 1919868); details: CellTiter-Glo ATP luminescence, 48 h; viability (% of DMSO control): at 45.8 µM (top of the series) unless noted; also: nearly all actives have a fitted effect of over 55% in size; also: potency is read from the fitted curve at half-maximal effect;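 as to viability (% of DMSO control): 100% = DMSO-only wells and 0% = media-only wells without cells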
# In short: as §1
# [8] = Quantitative High-Throughput drug screen in 47 multiple myeloma cell lines against the NCATS MIPE library collection: RPMI8226_ATCC cell viability assay (AID 1919871); also: nearly all actives have a fitted effect of over 30% in size; also: potency is read from the fitted curve at half-maximal effect
# In short: as §1
# [9] = Quantitative High-Throughput drug screen in 47 multiple myeloma cell lines against the NCATS MIPE library collection: KMS28BM_JCRB cell viability assay (AID 1919874); also: nearly all actives have a fitted effect of over 35% in size; also: potency is read from the fitted curve at half-maximal effect
# In short: as §1
# [10] = qHTS for identification of novel therapeutic agents for treatment of microphthalmiaassociated transcription factor (MiT) renal cell carcinoma (RCC) (AID 1963991; calls by dose curve; also: potency is read from the fitted curve at half-maximal effect); details: CellTiter-Glo, 48 h; for z-score: stronger effect = lower value; for Potency: active = Z-AUC below -0.8 in all three lines
# In short: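 Three TFE3-fusion RCC cell lines (UOK109, UOK124, UOK145), 500 cells/well, were exposed to the 1912-compound MIPE 4.0 library for 48 hours at 37 C. Viability was read by CellTiter-Glo luminescence, normalised to DMSO (100%) and empty wells (0%), with 11-concentration curve fits.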
# [11] = measured here: PEO1 parental Z-AUC
# [12] = TFE3-RCC UOK109 viability, measured here: UOK109 Z-AUC
# [13] = TFE3-RCC viability, measured here: UOK124 Z-AUC
# [14] = TFE3-RCC viability, measured here: UOK145 Z-AUC
smiles,measurement,setting,value
Cc1nc(N)ncc1-c1nc(N2CCOCC2)c2sc(C(C)(C)O)cc2n1,Potency,[1],935 nM (active)
same,Potency,[2],1050 nM (active)
same,Potency,[3],3720 nM (active)
same,Potency,[4],83.3 nM (active)
same,Z-AUC,[5],0.231 (inactive)
same,Z-AUC,[5]; [11],0.219
same,Z-AUC,[5]; measured here: PEO4 Z-AUC,0.116
CC(C)(C)NC(=O)[C@H]1CN(Cc2cccnc2)CCN1C[C@@H](O)C[C@@H](Cc1ccccc1)C(=O)N[C@H]1c2ccccc2C[C@H]1O,Potency,[1],7430 nM (active)
same,Potency,[6],8330 nM (active)
same,Potency,[4],18700 nM (active)
same,Potency,C2A,10000 nM (active)
same,Potency,CP191,8910 nM (active)
CCOC(=O)C1=C(C)NC2=C(C(=O)CC(C)(C)C2)C1c1ccc(-c2ccccc2)cc1 (stereo unspecified),Potency,[7],18700 nM (active)
same,Potency,[2],20900 nM (active)
same,Potency,[6],20900 nM (active)
same,Potency,[8],23500 nM (active)
same,Potency,[4],18700 nM (active)
same,Z-AUC,[5],0.483 (inactive)
same,Z-AUC,[5]; [11],0.756
same,Z-AUC,[5]; measured here: PEO4 Z-AUC,0.977
Clc1cccc(-n2nnnc2NCc2ccccc2Oc2ccccn2)c1Cl,Potency,[7],inactive
same,Potency,[6],inactive
same,Potency,[3],inactive
same,Potency,[4],inactive
same,Potency,[9],inactive
same,Z-AUC,[5],-0.248 (inactive)
same,Z-AUC,[5]; [11],-0.502
same,Z-AUC,[5]; measured here: PEO4 Z-AUC,0.0945
same,z-score,[10]; [12],-0.1
same,z-score,[10]; [13],0.284
same,z-score,[10]; [14],-0.372
Cc1ccc(S(=O)(=O)Nc2cc(Cl)ccc2C(=O)Nc2nc(-c3ccccc3)cs2)cc1,Potency,[1],6620 nM (active)
same,Potency,[2],5900 nM (active)
same,Potency,[8],16600 nM (active)
same,Potency,[4],10500 nM (active)
same,Z-AUC,[5],-0.703 (inactive)
same,Z-AUC,[5]; [11],-0.778
same,Z-AUC,[5]; measured here: PEO4 Z-AUC,-1.08
COc1c(OCCCN2CCOCC2)ccc2c3n(c(=NC(=O)c4cnc(N)nc4)nc12)CCN3,Potency,[1],457 nM (active)
same,Potency,[2],457 nM (active)
same,Potency,[8],129 nM (active)
same,Potency,[3],2040 nM (active)
same,Potency,[4],32.3 nM (active)
same,Potency,[9],115 nM (active)
same,Z-AUC,[5],-1.27 (inactive)
same,Z-AUC,[5]; [11],-1.04
same,Z-AUC,[5]; measured here: PEO4 Z-AUC,-0.708
same,Potency,[10]; TFE3-RCC UOK109 viability,40.7 nM (active)
same,z-score,[10]; [12],-1.18
same,z-score,[10]; [13],-2.73
same,z-score,[10]; [14],-1.79
Cc1c(NC(=O)OC[C@@H]2COCCN2)cn2ncnc(Nc3ccc4c(cnn4Cc4cccc(F)c4)c3)c12,Potency,[1],1870 nM (active)
same,Potency,[2],5260 nM (active)
same,Potency,[10]; TFE3-RCC UOK109 viability,118 nM (active)
same,z-score,[10]; [12],-1.82
same,z-score,[10]; [13],-1.81
same,z-score,[10]; [14],-2.05
CNC(=O)CN1CCC(Oc2cc3c(Nc4cccc(Cl)c4F)ncnc3cc2OC)CC1,Potency,[1],18.7 nM (active)
same,Potency,[6],23.5 nM (active)
same,Potency,[3],83.3 nM (active)
same,Potency,[4],37.2 nM (active)
same,Potency,[9],18.7 nM (active)
same,Potency,[10]; TFE3-RCC UOK109 viability,1870 nM (active)
same,z-score,[10]; [12],-2.86
same,z-score,[10]; [13],-2.18
same,z-score,[10]; [14],-1.75
Nc1nc(-c2nn(Cc3ccccc3F)c3ncccc23)nc(N)c1N1CCOCC1,Potency,[1],3720 nM (active)
same,Potency,[3],inactive
same,Potency,[9],inactive
same,Z-AUC,[5],-0.481 (inactive)
same,Z-AUC,[5]; [11],-0.352
same,Z-AUC,[5]; measured here: PEO4 Z-AUC,-0.594
C[C@@H](Oc1cc(-n2cnc3ccc(CN4CCN(C)CC4)cc32)sc1C(N)=O)c1ccccc1C(F)(F)F,Potency,[1],18700 nM (active)
same,Potency,[6],13200 nM (active)
same,Potency,[3],59 nM (active)
same,Potency,[4],23.5 nM (active)
same,Z-AUC,[5],-0.926 (inactive)
same,Z-AUC,[5]; [11],-1.54
same,Z-AUC,[5]; measured here: PEO4 Z-AUC,-1.51
NCC(=O)Nc1ccc(-n2nc(C(F)(F)F)cc2-c2ccc3c(ccc4ccccc43)c2)cc1,Potency,[1],18700 nM (active)
same,Potency,[2],20900 nM (active)
same,Potency,[6],20900 nM (active)
same,Z-AUC,[5],0.362 (inactive)
same,Z-AUC,[5]; [11],-0.764
same,Z-AUC,[5]; measured here: PEO4 Z-AUC,-0.389
CNC(=O)c1ccc(-c2cnc3ncc(Cc4ccc5ncccc5c4)n3n2)cc1F,Potency,[1],inactive
same,Potency,[8],inactive
same,Potency,[4],inactive
same,Potency,[9],inactive
same,Z-AUC,[5],-0.273 (inactive)
same,Z-AUC,[5]; [11],1.03
same,Z-AUC,[5]; measured here: PEO4 Z-AUC,0.0538
Cc1cc(Nc2cc(NC(=O)c3c(Cl)cccc3Cl)ccn2)nc(N)n1,Potency,[1],1660 nM (active)
same,Potency,[2],2960 nM (active)
same,Potency,[6],2350 nM (active)
same,Potency,[4],372 nM (active)
same,Z-AUC,[5],-0.241 (inactive)
same,Z-AUC,[5]; [11],-1.26
same,Z-AUC,[5]; measured here: PEO4 Z-AUC,-0.959
CCN1CCN(Cc2ccc(-c3cc4c(N[C@H](C)c5ccccc5)ncnc4[nH]3)cc2)CC1,Potency,[7],662 nM (active)
same,Potency,[6],1660 nM (active)
same,Potency,[4],3720 nM (active)
same,Potency,[9],2960 nM (active)
same,Z-AUC,[5],-1.03 (inactive)
same,Z-AUC,[5]; [11],0.0439
same,Z-AUC,[5]; measured here: PEO4 Z-AUC,-0.489
O=C(NCCS(=O)(=O)c1ccc(C(F)(F)F)cn1)c1ccc(Cl)cc1,Potency,[7],inactive
same,Potency,[2],inactive
same,Potency,[6],inactive
same,Potency,[3],inactive
same,Potency,[4],inactive
same,Potency,[9],inactive
same,Z-AUC,[5],0.591 (inactive)
same,Z-AUC,[5]; [11],0.415
same,Z-AUC,[5]; measured here: PEO4 Z-AUC,0.479
same,z-score,[10]; [12],-0.45
same,z-score,[10]; [13],0.348
same,z-score,[10]; [14],0.45
Cc1c(Cn2c(C)nc3c(C(=O)O)cc(N4CCOCC4)cc32)cccc1C(F)(F)F,Potency,[1],4180 nM (active)
same,Potency,[8],inactive
same,Potency,[3],inactive
same,Potency,[4],inactive
same,Potency,[9],inactive
same,Z-AUC,[5],0.672 (inactive)
same,Z-AUC,[5]; [11],0.875
same,Z-AUC,[5]; measured here: PEO4 Z-AUC,0.3

# Reference: PubChem BioAssay (NCATS)
